Source: PubChem BioAssay (NCI)
This is part of a sample that, as a whole, favours compounds with a hit. Of some 79,000 tested, about 15% had one in any assay. Unmarked numbers belong to inactive results. Activity calls are given as the source filed them. Rule as the data show it: active = growth inhibition above about 70%; inactive = the rest.

Assays:
[1] = NCI Yeast Anticancer Drug Screen. Data for the rad50 strain (AID 155);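 also: 0% = growth of vehicle-only cultures of the same strain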; details: S. cerevisiae rad50 strain growth inhibition, stronger effect = higher value
Outline: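 Growth of the mutant yeast was measured after compound exposure and referenced to vehicle-treated cultures.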

[2] = NCI Yeast Anticancer Drug Screen. Data for the mec2-1 strain (AID 157); details: S. cerevisiae mec2-1 strain, stronger effect = higher value
Outline: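 Readout is yeast growth inhibition, normalised to vehicle-treated controls, in the mec2-1 strain exposed to compound.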

[3] = NCI Yeast Anticancer Drug Screen. Data for the sgs1 mgt1 strain (AID 161);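 also: 0% = growth of cultures given vehicle only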; details: S. cerevisiae sgs1 mgt1 strain, stronger effect = higher value
Outline: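 Yeast cells carrying a defined DNA-repair defect were exposed to test compounds. Growth inhibition was measured relative to vehicle-treated controls.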

[4] = NCI Yeast Anticancer Drug Screen. Data for the cln2 rad14 strain (AID 165);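 also: 0% = growth equal to vehicle treated cultures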; details: S. cerevisiae cln2 rad14 strain, stronger effect = higher value
Outline: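 Relative to vehicle controls, growth inhibition of compound-treated cln2 rad14 yeast was recorded.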

[5] = NCI Yeast Anticancer Drug Screen. Data for the bub3 strain (AID 167); details: S. cerevisiae bub3 mutant strain, stronger effect = higher value
Outline: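 Whole-cell yeast assay. The mutant strain was incubated with compounds, and growth inhibition was determined by comparison with vehicle-treated cells.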

[6] = NCI Yeast Anticancer Drug Screen. Data for the mlh1 rad18 strain (AID 175); details: S. cerevisiae mlh1 rad18 strain growth inhibition, stronger effect = higher value
Outline: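 Test agents were incubated with a yeast strain of defined genotype (DNA damage repair defect). Inhibition of growth was derived by comparison with vehicle-exposed cultures.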

[7] = at 5.0 µM (retest, dose inferred, filed as 0.5)
[8] = at 50.0 µM (retest, dose inferred, filed as 5.0)

Structure (SMILES)	growth inhibition [1, 7]	growth inhibition [1, 8]	growth inhibition ([1]; at 50.0 µM)	growth inhibition [2, 7]	growth inhibition [2, 8]	growth inhibition ([2]; at 50.0 µM)	growth inhibition [3, 7]	growth inhibition [3, 8]	growth inhibition ([3]; at 50.0 µM)	growth inhibition [4, 7]	growth inhibition [4, 8]	growth inhibition ([4]; at 50.0 µM)	growth inhibition [5, 7]	growth inhibition [5, 8]	growth inhibition ([5]; at 50.0 µM)	growth inhibition [6, 7]	growth inhibition [6, 8]	growth inhibition ([6]; at 50.0 µM)
C/C(=N\N=C(N)N)c1ccc2c(c1)Cc1cc(/C(C)=N/N=C(N)N)ccc1-2	42%	98% (active)	87.8% (active)	40%	99% (active)	88.8% (active)	39%	99% (active)	84.7% (active)	43%	99% (active)	87.2% (active)	52%	98% (active)	83.3% (active)	54%	98% (active)	90% (active)
Oc1ccc2c(c1)Cc1ccccc1-2	1%	70% (active)	93.2% (active)	0%	28%	87.1% (active)	1%	28%	53%	-8%	70% (active)	88.3% (active)	-2%	82% (active)	98.2% (active)	-1%	72% (active)	93.1% (active)
CN1CCN(CCn2c3c4ccccc4ccc3c3oc(=O)c4ccccc4c32)CC1	40%	95% (active)	38.5%	-13%	97% (active)	89.7% (active)	28%	96% (active)	91.2% (active)	22%	92% (active)	90.4% (active)	19%	97% (active)	91.8% (active)	13%	97% (active)	90.8% (active)
NNC(=O)c1ccccc1SSc1ccccc1C(=O)NN	82% (active)	99% (active)	99.3% (active)	81% (active)	99% (active)	99.7% (active)	74% (active)	99% (active)	99.7% (active)	51%	99% (active)	98.7% (active)	98% (active)	99% (active)	99.1% (active)	71% (active)	99% (active)	99.4% (active)
CCOc1ccc(/C=C\c2ccnc3ccccc23)cc1OCC	-5%	97% (active)	98.3% (active)	-1%	99% (active)	97% (active)	1%	99% (active)	50.9%	-3%	99% (active)	98.2% (active)	5%	99% (active)	97.3% (active)	-13%	98% (active)	96.3% (active)
CN(C)CCCc1ccc2oc3ccccc3c2c1	5%	65%	77.8% (active)	4%	39%	40.7%	6%	54%	48.6%	15%	34%	27.1%	14%	77% (active)	69%	7%	42%	48%
FC(F)(F)c1cccc(Nc2ccc3cnc4ccccc4c3c2)c1	6%	92% (active)	94.7% (active)	-19%	97% (active)	95.2% (active)	-1%	97% (active)	96.6% (active)	-5%	95% (active)	92.5% (active)	-2%	95% (active)	95.2% (active)	17%	95% (active)	93.3% (active)
CC(=O)Nc1ccc2c(c1)C(=Nc1ccc(F)cc1)c1ccccc1-2	7%	83% (active)	54.1%	0%	84% (active)	4.35%	2%	62%	14.3%	-1%	74% (active)	40.4%	-4%	47%	45.4%	0%	94% (active)	50.7%
N#CC(C#N)=C(C1CC1)C1CC1	-76%	96% (active)	0.4%	-42%	94% (active)	-2.5%	-47%	96% (active)	-1.9%	-56%	92% (active)	41.4%	-59%	93% (active)	11.8%	-95%	94% (active)	-21.9%
CCCC/C=C(/CCCNCCCC)[Si](C)(C)C	70% (active)	97% (active)	91.8% (active)	72% (active)	99% (active)	93.7% (active)	90% (active)	99% (active)	94.2% (active)	73% (active)	98% (active)	92.8% (active)	90% (active)	99% (active)	92.7% (active)	91% (active)	98% (active)	91.9% (active)
COc1ccc2c(c1)C(O)=C(CC=C(C)C)C(=O)C2=O	-2%	16%	26.8%	22%	46%	35%	27%	61%	20.2%	7%	1%	46.3%	8%	23%	4.1%	35%	79% (active)	41.4%
Nc1c(Cl)nc(C(F)(F)F)nc1NCc1ccccc1	60%	99% (active)	39.7%	99% (active)	99% (active)	8.25%	97% (active)	99% (active)	1.45%	99% (active)	99% (active)	-48.1%	99% (active)	99% (active)	23.7%	91% (active)	99% (active)	5.35%
CC(C)[C@H](N)C(=O)NCCNC(=O)[C@@H](N)C(C)C	90% (active)	99% (active)	-24.6%	66%	99% (active)	-4.9%	62%	99% (active)	-14.2%	89% (active)	99% (active)	17.2%	93% (active)	100% (active)	37.1%	89% (active)	99% (active)	4.4%
COc1ccccc1C(=O)N(Cc1ccccc1)c1ccc(Cl)c(C(=O)OC(C)C)c1	28%	59%	15.3%	-7%	14%	1.25%	1%	33%	-33.3%	-6%	14%	10.5%	-55%	15%	-8.1%	3%	31%	19.1%
C=C1C(=O)OC2/C=C(\C(=O)O)CC/C=C(\C)CC(OC(=O)/C=C(\C)CC)C12 (stereo not given)	-1%	79% (active)	94% (active)	-5%	79% (active)	68.2%	-1%	79% (active)	77.1% (active)	-19%	69%	69.8%	-7%	84% (active)	84.2% (active)	-4%	93% (active)	77.1% (active)
Oc1c(Cl)cc(CN(Cc2cc(Cl)c(O)c(Cl)c2)C2CCCCC2)cc1Cl	10%	87% (active)	97.8% (active)	1%	88% (active)	98.9% (active)	2%	88% (active)	97.6% (active)	-17%	51%	98.2% (active)	-9%	88% (active)	97.6% (active)	-12%	95% (active)	98% (active)
CC(NC(=O)C(Cc1ccccc1)NC(=O)c1ccc[n+](Cc2ccccc2)c1)C(N)=O (stereo not given)	0%	-5%	0.65%	0%	-2%	-3.05%	-1%	3%	-9.9%	0%	-1%	-4.7%	1%	-11%	-1.9%	-1%	-2%	28.1%
COc1ccc(/C=C2\Sc3scc(-c4ccc([N+](=O)[O-])cc4)[n+]3C2=O)cc1OC	3%	4%	39.3%	-6%	20%	55%	-3%	11%	66%	0%	-4%	28.6%	9%	16%	83% (active)	3%	12%	65.8%
Fc1ccc(C2SCc3nc4ccccc4n32)cc1Cl (stereo not given)	32%	78% (active)	91.3% (active)	27%	72% (active)	93% (active)	37%	90% (active)	94.3% (active)	24%	69%	92.5% (active)	33%	88% (active)	91.8% (active)	41%	89% (active)	92.1% (active)
Cc1ccc(-c2ccccc2)n1-c1cc(Cl)ccc1O	12%	99% (active)	99% (active)	4%	99% (active)	99.2% (active)	-1%	99% (active)	99.2% (active)	8%	99% (active)	97.9% (active)	0%	99% (active)	99% (active)	10%	99% (active)	99.1% (active)
